From the supplement of paper PMC12632987

B1: GBRAPL2_53_7343 (protein)
chain: MIEVDIAHPDKEVMAAAVEAVFDILERAGVEARVTVTKEDGTVVELEGPLEEVRAQAVALAKATEVLVRIELPDEAEEVVEEIEDEALAKGATVSVERIP
B2: GBRAPL2_53_7367 (protein)
chain: MTLVEVEHPDKEKLLKAAEKIAEIAKKLGVNITVIFVKSDGSVERFTANAEEALKIAREKIKEGDVIIEVELEDSQEEALEEIIDAAAEAGAVVSVEKLP
B3: GBRAPL2_53_7348 (protein)
chain: MYVVEIAHPDRDVLAAAIEAVFDLIEEAGVEAEVTVTLEDGTVIKLEGPISEVKERAVALAKETDVLVEIKLPDEAEEVVEELEDIALEKGATVSVEKLE
B4: GBRAPL2_43_7342 (protein)
chain: MTEIEKKAIEEAREALEEKLDLDGVKEYEEEVEIRKEGDRTIAIVKATSKETGKEYYAVAVYDKNGELLVVVVSSDLERALKAAEDLIELGERDTYVLLP
B5: GBRAPL2_53_7344 (protein)
chain: MIEVDIAHPDKEVMAKAVEAVFDILEEAGVEAEVEVTKEDGTVERLRGPLEEVREKAVKLAKETEVLVTIRLPDSAEEVVEKIEDEALKHGATVSVKRLE
B6: GBRAPL2_53_7364 (protein)
chain: MYLVEVEHPDKEKLLKAAEEIAKIAKKHNLKITVIFVKEDGTVERYTANAEEALKIAKEWIEKGDVILEVKLPDSLEEVKEEIIDAAAKNGAVVSVEELE
B7: GBRAPL2_53_7350 (protein)
chain: MYVIEIAHPDKETLAKAIEAIFDKLIEAGVEAKITVTLEDGTVIKLEGSLEEQKKKAVALAKETNVLVEIELPDSAKEVVEELEDIALKEGATVSVEKLE
B8: GBRAPL2_53_7351 (protein)
chain: MYRVLIGHPDKEVMVKALEKVFEILEEAGVEAKVKVTKEDGTVIELEGPIKEIKEETLKLAKEQPILVEIELPDEAEEVVEKIVDAALEAGATVSVEKVE
B9: GBRAPL2_53_7365 (protein)
chain: MTLVEVEHVDPEKMRAAAKKIAEVAKKHGLKIKVVFVDDEANVTEVTANAEEALKIAEEWIEKGHVILEVELPDDLEEVKEEIIDIAAEEGAVVSVEELE
B10: GBRAPL2_53_7357 (protein)
chain: MLRLSIAHPDPAVVAEALRRIFEILREAGVEAEVVVTLEDGTVVRLTGDLDEIEARVTELAAKQPVLVDIYMPDSAEETVEEMEDAALDAGATVSVERVP
B11: GBRAPL2_53_7356 (protein)
chain: MLELEIAHPDKEIMAKAVEEIFNLLKEENVEAEVTVTTENGEVIKLTGDIEEIKKKVVELAKKQPILVSIKLPDSAEEVVEKMEDIALELGATVSVSRLE
B12: GBRAPL2_53_7349 (protein)
chain: MYEVEIAHPDKEVLAAAIEAIFDKIEEAGVEAEVEVTLEDGTVIKLEGPIEEQKEEAVALAKETDVLVTIKLPDEAEELVEELEDIALEKGATVSVEKLE
B13: GBRAPL2_53_7358 (protein)
chain: MLVVEIAHPDPAVVKEAAKKILAVIKEDGVEAKVTVTTENGEVKVLTGDIDKIEAEVTALAAKQPVLISIELPDSAEETVEKMEDIALEAGATVSVYREP
B14: GBRAPL2_53_7354 (protein)
chain: MIAIEIGHPNKEVMVEALKKVFEIIKKAGEKVEVEVTLEDGTVIKLEGSVEEIEEKVLELAKKQPILVTIYLPEKNEELVEEIEDAALEAGATVSVEELP
B15: GBRAPL2_53_7362 (protein)
chain: MWLVEVEHPDKEKLLKAAKEIFKIAKENGLKVTVKFVKEDGTVEEKTLNAEEALKYVEEKVKEGDVILEIELPDSLEEAKEKIIDAAAKHGAVVSVEELE
B16: GBRAPL2_53_7361 (protein)
chain: MIEIDIAHPDPAVVKKAAEKIFDVAEENGVEVEVEVTTEDGTVTRLTGSIEEIREKVTAMAAKQPVLITIYLPDEAEETAEEIEDIALEEGATVSREVLP
B17: GBRAPL2_53_7345 (protein)
chain: MIVVDVAHPDKEVMAEAVEAIFDILEENGVEAKVTVTLEDGTVVELEGPLDEVRKKAVELAKKSEVLVEIELPDSAEETVEKLEDVALEKGATVSVERIP
B18: GBRAPL2_53_7353 (protein)
chain: MIEVDIAHPDPEVMARALEKIFDIIKEAGQKVTVTVTTEDGTVITLTGDIDTIRAETVALAKQQPILVRIELEEEDEEVAEKVVDAALEEGATVSVERVE
B19: GBRAPL2_54_7372 (protein)
chain: MTIVEIEATFIAEGSDEELERIEEVALRELKKLAERLKKEFGAESEISSEREDGVLSVTVKITTEKENVDEVLDLLEETRERISRETGRPVSLVIGIKEL
B20: GBRAPL2_53_7359 (protein)
chain: MIEIDIAHPDKAVVKEAADKIFDVVEENGVEVEVTVTDENGTVTKLTGSVEEIREKVTAMAAKQPVLITIKLPDSAKETAEKIEDIALEKGATVSREELE
B21: GBRAPL2_53_7366 (protein)
chain: MTEVEIEHPDKEKMLKAAKKVFELVKERNLKVTVIYVDENANVTRVTANAEEALKIAEEWIEKGDVILEVILPDSEEELKEKIIDIAAENGAVVSVEELE
B22: GBRAPL2_53_7346 (protein)
chain: MKKVDIAHPDKEKLAKTLEEIFKILEENGVKAKVTVTTEDGNVIVLEGDLEEIREKTVKLAKETEVLVEIELPDDAEETVEKIIDVALKNGATVSVDGLE
B23: GBRAPL2_53_7347 (protein)
chain: MIEIDIAHPDKEVMAETLEEIFDVLKKAGVEAKVTVTTENGEVIVLEGDLDEIKEKVVELAKKTNILVTIELPEDAEEVVEEIIDIALEKGAAVSVDGLE
B24: GBRAPL2_54_7371 (protein)
chain: ETTVEIEATFLAEGTPEELARVRAVALEELEELKKELKEKFGAESEISAEEEDGVLSVTVTITTKKENLDEVLDLLEATRDRIAARTGLPVALVIGIKEL
B25: GBRAPL2_53_7360 (protein)
chain: MIVIDIAHPDKEVVKKAAEKIFDIVKEAGVEVEVTVTTEDGKVEKLTGSVDDIKAKVTELAAKQPVLIEITLPDSAKETAEKIVDVALEEGATVSVEELE
B26: GBRAPL2_53_7355 (protein)
chain: MVEIDIGHPDKEVMVKALEEVFDLIEKAGAEVEVIVTKEDGTVIKLTGSVEEIREKVIALAREQPILVTILLKEKNEKLVEEMVDAALKAGATVSVEELP
B27: GBRAPL2_53_7363 (protein)
chain: MYEVEVEHPDKEKLLRAAEKIAEIAEKHGLKITVTFVKEDATVEVHTADAKEALKIAKENIEKGDVILTVRLPDSLEEVREELIDAAAEEGAVVSVTELP
B28: GBRAPL2_54_7369 (protein)
chain: MKIVEVTFVAEREFFLANRERIRAAALATYAELRKRLPDKVGELLSEEYSETPDYGSLSLDIEVDESALDEVIDAFEATRDALSAELGHPVHVVIGIGDK
B29: GBRAPL2_54_7368 (protein)
chain: MIEVEITVVMKRENFLKHKELIKKILLEKVEELKKEHPDLIEKILEIEEEEYPDVGLLSIKILAKPEAEDLIRDLAEEIQKELEKKTGEKVHVVVAFGEL
B30: GBRAPL2_54_7370 (protein)
chain: ETIIEIEATFIAEGSEEELEEVEKVALEKLAELSEKLKKEFGAESEISSERENGVLSVTVKITTKKEDLDKVLDLLEETRDEISKETGKKVSLVIGIKEL
B31: GBRAPL2_175_7341 (protein)
chain: AAYEKLLKEIIELLDELAEKADDEVSDLLEAAAAVLETDGLAGAGRAAKLVAEAAKEAADNPKLQAALKEVAAALKAIADGAAPEEVEKLLKKAKAILKE
B32: GBRAPL2_175_7340 (protein)
chain: SAYEALLKEIIKLLLELSEKANDEVSDLLDAAAAVLETDGLAAAGRAAALVAEASKEAADNPQLQAALAKLAAALKALAAGAAPEEVEKLLKEAKAITKK

Biological target: GABARAPL2, P60520
Test: median log2 fold change of GCK-ALFA target abundance (FLAG IP / Myc IP barcode read proportion) (log2 ratio); each designed protein is fused to an ALFA-tag nanobody in HEK293 cells to bring the named protein to FLAG-tagged glucokinase (GCK); Myc marks an untargeted standard; higher = target protein stabilised (more abundant)
Settings: target protein: 3xFLAG-MCP-GCK-ALFA reporter; HEK293 landing pad (RPLP)
How it was run: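 An ALFA-nanobody-fused binder library was recombined into HEK293 landing-pad cells and induced with 2 μg mL^−1 doxycycline. Cells were transfected with a plasmid expressing a FLAG-tagged target and a Myc-tagged standard. After 48 h, lysates underwent anti-FLAG and anti-Myc immunoprecipitation, and circular RNA barcodes were reverse transcribed, amplified and sequenced. Target abundance is the per-binder median log2 ratio of FLAG to Myc barcode read proportions. Barcodes needed ≥10^−7 proportion in both replicates, binders ≥3 barcodes per replicate, and a 10^−6 pseudocount was added; the two replicates were pooled.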

GABARAPL2, P60520, sequence (P60520 whole entry, the tested form may be a part): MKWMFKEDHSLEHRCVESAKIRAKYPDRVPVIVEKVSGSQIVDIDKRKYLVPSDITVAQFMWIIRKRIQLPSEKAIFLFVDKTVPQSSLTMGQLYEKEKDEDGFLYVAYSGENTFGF

Binder | median log2 fold change
B1 | 0.199
B2 | 0.299
B3 | 0.152
B4 | 0.125
B5 | 0.23
B6 | 0.221
B7 | 0.177
B8 | 0.157
B9 | 0.0119
B10 | 0.126
B11 | 0.229
B12 | 0.0915
B13 | 0.217
B14 | 0.166
B15 | 0.16
B16 | 0.219

Binder | median log2 fold change
B17 | 0.0792
B18 | 0.275
B19 | 0.186
B20 | 0.276
B21 | -0.0323
B22 | 0.2
B23 | -0.185
B24 | -0.0591
B25 | 0.111
B26 | 0.379
B27 | 0.174
B28 | -0.231
B29 | -0.39
B30 | -0.0409
B31 | 0.142
B32 | 0.217
